Measured values as given in PubChem BioAssay (Tox21).
Inconclusive results are not listed. The source holds several records for some structures; these can differ, active in one and inactive in another. Activity calls are given as the source filed them. Unless noted, the call rests on the fitted dose curve; in most records, active means well fitted curve in the direction sought with a large enough effect in the repeat runs; inconclusive means weak or mixed curves; inactive means no such curve, though single readings can be large; an effect the other way counts as inactive or inconclusive.

Legend:
[1] = biological target: Retinoic acid receptor RXR-alpha (Homo sapiens) (UniProt P19793); test: qHTS assay to identify small molecule agonists of the RXR signaling pathway (AID 1159527; calls by dose curve; further: nearly all actives have a fitted effect of over 35% in size)
Retinoic acid receptor RXR-alpha (Homo sapiens), sequence (P19793 whole entry, looked up): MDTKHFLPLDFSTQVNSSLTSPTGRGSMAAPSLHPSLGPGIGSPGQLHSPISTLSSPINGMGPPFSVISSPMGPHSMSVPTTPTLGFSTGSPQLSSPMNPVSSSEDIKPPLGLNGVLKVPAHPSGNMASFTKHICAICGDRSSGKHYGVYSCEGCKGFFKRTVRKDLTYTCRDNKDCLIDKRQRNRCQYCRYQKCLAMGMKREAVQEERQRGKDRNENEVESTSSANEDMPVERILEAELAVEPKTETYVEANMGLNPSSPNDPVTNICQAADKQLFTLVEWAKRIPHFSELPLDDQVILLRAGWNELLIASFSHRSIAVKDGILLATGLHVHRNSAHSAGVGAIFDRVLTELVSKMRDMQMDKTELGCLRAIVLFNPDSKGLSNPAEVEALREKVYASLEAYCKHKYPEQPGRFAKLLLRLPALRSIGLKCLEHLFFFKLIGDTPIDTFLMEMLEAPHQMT
How it was run: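 Read-out: beta-lactamase FRET ratio (405 nm excitation, 460 and 530 nm emission) after 2 hr substrate loading at room temperature. Cells were RXR-alpha-UAS-bla HEK 293T treated with compounds for 16 hr in 2% charcoal-stripped FBS medium.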

[2] = qHTS assay to identify small molecule agonists of the RXR signaling pathway - cell viability counter screen (AID 1159529); further: nearly all actives have a fitted effect of over 50% in size; further: potency means the concentration at half of the fitted maximal effect
How it was run: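 HEK 293T RXRa-bla cells, 2% CS-FBS; 5 h settle; cpd 16 h 37 C, 5% CO2; CellTiter-Glo 30 min RT, luminescence. Tetraoctyl ammonium bromide as positive control.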

[3] = qHTS assay to identify small molecule antagonists of the retinoid acid receptor (RAR) signaling pathway - cell viability counter screen (AID 1159551); further: nearly all actives have a fitted effect of over 35% in size
How it was run: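 Measured by luminescent ATP detection, viability reflects C3RL4 cells treated 6 h at 37 C with test chemicals in the presence of 1 uM (final) retinol.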

[4] = qHTS assay to identify small molecule antagonists of the retinoic acid receptor (RAR) signaling pathway (AID 1159552; further: nearly all actives have a fitted effect of over 50% in size)
How it was run: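 Cells of the C3RL4 line were seeded, incubated overnight, then dosed with compounds in DMSO followed immediately by retinol (1 uM final). Six hours later luciferase detection reagent went in; signal was measured after 30 min at RT.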

[5] = qHTS assay to identify small molecule agonists of the retinoic acid receptor (RAR) signaling pathway (AID 1159553); settings: C3RL4 RARE luciferase reporter, agonist, 6 h
How it was run: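 6 hr compound exposure (DMSO vehicle) of overnight-plated C3RL4 RARE-luc cells at 37 C; luminescence quantified after 30 min RT with luciferase reagent.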

[6] = qHTS assay to identify small molecule antagonists of the estrogen related receptor (ERR) signaling pathway from Tox21 library - cell viability counter screen (AID 1224834); further: nearly all actives have a fitted effect of over 30% in size; further: potency means the concentration at half of the fitted maximal effect
How it was run: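 Seeded ERR cells were rested 6 h at 37 C/5% CO2 before compounds, positive and negative controls or DMSO were added. Incubation continued for 17.5 h, and viability was then quantified by CellTiter-Fluor fluorescence.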

[7] = biological target: Luciferin 4-monooxygenase (Photinus pyralis) (UniProt P08659); test: qHTS assay to identify small molecule inhibitors of firefly luciferase (AID 1224835); further: nearly all actives have a fitted effect of over 25% in size; further: potency means the concentration at half of the fitted maximal effect
Luciferin 4-monooxygenase (Photinus pyralis), sequence (P08659 whole entry, looked up): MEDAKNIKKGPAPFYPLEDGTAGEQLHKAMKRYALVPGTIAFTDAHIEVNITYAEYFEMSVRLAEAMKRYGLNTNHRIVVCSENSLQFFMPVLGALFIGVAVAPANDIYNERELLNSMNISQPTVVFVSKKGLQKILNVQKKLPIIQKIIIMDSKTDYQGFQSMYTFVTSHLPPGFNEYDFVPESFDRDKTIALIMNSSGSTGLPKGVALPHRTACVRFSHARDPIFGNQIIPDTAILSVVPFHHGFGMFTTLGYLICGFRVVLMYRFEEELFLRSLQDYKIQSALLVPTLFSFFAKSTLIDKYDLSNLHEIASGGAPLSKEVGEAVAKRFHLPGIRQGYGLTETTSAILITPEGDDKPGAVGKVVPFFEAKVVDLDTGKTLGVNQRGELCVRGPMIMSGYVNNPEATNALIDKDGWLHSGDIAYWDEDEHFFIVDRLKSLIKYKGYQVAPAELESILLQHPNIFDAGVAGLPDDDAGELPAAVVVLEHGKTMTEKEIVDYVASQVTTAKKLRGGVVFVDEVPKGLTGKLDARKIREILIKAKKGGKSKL
How it was run: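 Biochemical qHTS: compounds run as interplate titrations against purified firefly enzyme, with D-luciferin and ATP each at its KM concentration. Light output recorded by CCD imaging.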

[8] = qHTS assay to identify small molecule agonists of the constitutive androstane receptor (CAR) signaling pathway - cell viability counter screen (AID 1224836); further: nearly all actives have a fitted effect of over 45% in size
How it was run: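 HepG2-CYP2B6-hCAR, 2500 cells/well, 4 h pre-incubation; cpd 15 conc + PK11195 0.75 uM final; 23 h, 37 C/5% CO2; CellTiter-Fluor, fluorescence.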

[9] = qHTS assay to identify small molecule antagonists of the constitutive androstane receptor (CAR) signaling pathway - cell viability counter screen (AID 1224837); further: nearly all actives have a fitted effect of over 45% in size
How it was run: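 To flag cytotoxic false antagonists, HepG2 hCAR/CYP2B6-2.2kb cells were treated 23 hr with 15-concentration compound series and 50 nM CITCO at 37 C/5% CO2; CellTiter-Fluor fluorescence was the measured end point.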

[10] = biological target: Nuclear receptor subfamily 1 group I member 3 (Homo sapiens) (UniProt Q14994); test: qHTS assay to identify small molecule antagonists of the constitutive androstane receptor (CAR) signaling pathway (AID 1224838);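 further: HepG2 cells stably expressing hCAR with CYP2B6 luciferase reporter stimulated by CITCO; nearly all actives have a fitted effect of over 40% in size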; further: potency means the concentration at half of the fitted maximal effect
Nuclear receptor subfamily 1 group I member 3 (Homo sapiens), sequence (Q14994 whole entry, looked up): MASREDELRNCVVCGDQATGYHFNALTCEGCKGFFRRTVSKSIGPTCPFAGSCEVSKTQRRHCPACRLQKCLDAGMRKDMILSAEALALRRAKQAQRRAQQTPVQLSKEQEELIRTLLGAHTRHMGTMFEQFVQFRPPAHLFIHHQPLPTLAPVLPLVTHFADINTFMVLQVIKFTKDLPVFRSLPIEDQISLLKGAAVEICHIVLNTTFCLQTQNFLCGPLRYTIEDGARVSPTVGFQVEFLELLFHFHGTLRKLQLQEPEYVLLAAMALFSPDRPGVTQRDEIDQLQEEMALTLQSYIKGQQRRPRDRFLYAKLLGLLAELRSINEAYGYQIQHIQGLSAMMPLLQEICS
How it was run: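 Human hepatoma HepG2 cells expressing hCAR and a CYP2B6 promoter (2.2 kb) luciferase construct; compound titration (15 points) with 50 nM CITCO final, 24 h at 37 C/5% CO2; luminescence via ONE-Glo after 30 min at room temperature.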

[11] = biological target: Nuclear receptor subfamily 1 group I member 3 (Homo sapiens) (UniProt Q14994); test: qHTS assay to identify small molecule agonists of the constitutive androstane receptor (CAR) signaling pathway (AID 1224839); further: nearly all actives have a fitted effect of over 15% in size; further: potency means the concentration at half of the fitted maximal effect;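 on activation: HepG2 cells stably carrying human CAR and a CYP2B6 luciferase reporter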
How it was run: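 HepG2-CYP2B6-hCAR cells, 2500/well, 4 h pre-incubation; compounds 15 conc.; PK11195 0.75 uM final; 24 h, 37 C/5% CO2; ONE-Glo luciferase read.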

[12] = qHTS assay to identify small molecule antagonists of the estrogen related receptor signaling pathway with the pleiotropic PPARgamma coactivator (PGC) from Tox21 10K library - cell viability counter screen (AID 1224840; active means well fitted cell-killing curve with a large enough effect in the repeat runs, not every such curve was filed as active; further: nearly all actives have a fitted effect of over 40% in size; further: potency means the concentration at half of the fitted maximal effect)
How it was run: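 Seeded PGC/ERR cells (2,000/well, 6 h, 37 C/5% CO2) get compound by pin tool; 17.5 h incubation at 37 C; CellTiter-Fluor added, 30 min, fluorescence measured.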

[13] = qHTS assay to identify small molecule agonists of the hypoxia (HIF-1) signaling pathway - cell viability counter screen (AID 1224844; calls by dose curve; further: nearly all actives have a fitted effect of over 50% in size; further: potency means the concentration at half of the fitted maximal effect)
How it was run: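 HRE-bla ME-180; 0.5% dFBS; cpd 17 h, 37C, 5% CO2; CellTiter-Glo lum., 30 min RT, post-FRET read, same wells.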

[14] = qHTS assay to identify small molecule agonists of H2AX (AID 1224845; active means well fitted activation curve with a large enough effect in the signal ratio in the repeat runs, not every such curve was filed as active; the % refers to the signal ratio; further: potency means the concentration at half of the fitted maximal effect)
How it was run: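 Wild-type CHO-K1 cells, plated overnight, exposed 3hr at 37C to 15 concentrations (0.76% DMSO final). Lysed, then HTRF anti-pH2AX (S139) cryptate and anti-H2AX-d2 antibodies, 24 hr room temperature; 665/620 nm emission read.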

[15] = qHTS assay to identify small molecule agonists of the hypoxia (HIF-1) signaling pathway (AID 1224846; active means well fitted activation curve with a large enough effect in the signal ratio in the repeat runs, not every such curve was filed as active; the % refers to the signal ratio)
How it was run: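 Reporter induction in HRE-bla ME-180 cells is taken as agonism: cells sit 5 hrs after plating, receive compounds or DMSO only, incubate 17 hrs at 37C under 5% CO2, and are loaded with CCF4-AM for beta-lactamase FRET measurement.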

[16] = qHTS assay to identify small molecule antagonists of the estrogen related receptor signaling pathway with the pleiotropic PPARgamma coactivator (PGC) from Tox21 10K library (AID 1224841; call rule not given here; further: actives are mostly falling curves and most rising ones were filed inactive; nearly all actives have a fitted effect of over 50% in size; further: potency means the concentration at half of the fitted maximal effect)
How it was run: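 Test chemicals dissolved in DMSO were applied to pre-incubated (6 h) PGC/ERR cells at 2,000 cells/well for an 18 h, 37 C treatment; reporter luminescence was then read using One-Glo.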

[17] = qHTS assay to identify small molecule agonists of the estrogen related receptor signaling pathway with the pleiotropic PPARgamma coactivator (PGC) from Tox21 10K library (AID 1224842); further: nearly all actives have a fitted effect of over 15% in size
How it was run: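 PGC/ERR reporter cell line, 2,000 cells per well, incubated 6 h at 37 C before 23 nL compound in DMSO was added. After 18 h at 37 C, One-Glo luminescence read following 30 min at room temperature.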

[18] = biological target: Thyrotropin receptor (Homo sapiens) (UniProt P16473); test: qHTS assay to identify small molecule agonists of the thyroid stimulating hormone receptor (TSHR) signaling pathway (AID 1224843; calls by dose curve; further: nearly all actives have a fitted effect of over 45% in size)
Thyrotropin receptor (Homo sapiens), sequence (P16473 whole entry, looked up): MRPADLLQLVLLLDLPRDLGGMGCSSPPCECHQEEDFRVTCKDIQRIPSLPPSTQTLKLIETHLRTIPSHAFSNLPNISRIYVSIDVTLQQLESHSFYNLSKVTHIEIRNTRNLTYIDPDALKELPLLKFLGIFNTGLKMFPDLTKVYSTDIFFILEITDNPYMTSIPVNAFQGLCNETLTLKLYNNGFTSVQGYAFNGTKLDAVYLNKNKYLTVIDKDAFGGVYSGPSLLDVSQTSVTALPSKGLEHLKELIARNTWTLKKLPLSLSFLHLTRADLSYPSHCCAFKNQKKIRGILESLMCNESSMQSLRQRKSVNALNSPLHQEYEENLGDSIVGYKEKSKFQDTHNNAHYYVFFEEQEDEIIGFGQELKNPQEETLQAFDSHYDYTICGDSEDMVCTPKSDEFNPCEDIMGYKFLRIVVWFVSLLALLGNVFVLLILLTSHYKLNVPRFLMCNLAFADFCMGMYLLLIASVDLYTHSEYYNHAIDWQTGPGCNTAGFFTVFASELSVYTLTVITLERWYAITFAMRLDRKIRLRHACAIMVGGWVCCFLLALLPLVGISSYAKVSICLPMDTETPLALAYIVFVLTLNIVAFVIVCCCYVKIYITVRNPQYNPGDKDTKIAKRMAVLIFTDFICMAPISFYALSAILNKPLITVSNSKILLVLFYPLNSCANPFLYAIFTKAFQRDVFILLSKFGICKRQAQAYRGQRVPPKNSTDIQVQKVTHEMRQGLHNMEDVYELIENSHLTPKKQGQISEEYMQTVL
How it was run: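 HEK293/TSHR, 800 cells/well; cpd 30 min RT; add cAMP-d2 + anti-cAMP-cryptate, 1 h RT; fluorescence read on plate reader. 15-pt titration, n=3.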

[19] = activation: at 73.3 µM (top of the series) unless noted
On the % scale 0 is the no-effect control and ±100 the full control effect.

O=S(=O)(c1ccc(O)cc1)c1ccc(O)cc1
inactive: Potency [1] | Potency [2] | outcome [3] | Potency [4] | Potency [5, 19] | Potency [6] | Potency [7] | Potency [8] | Potency [9] | Potency [10] | Potency [11] | Potency [12] | Potency [13] | Potency [14] | outcome [15]

CC(C)(C)C(O)(CCc1ccc(Cl)cc1)Cn1cncn1 (centres undefined)
inactive: Potency [1] | Potency [2] | outcome [3] | Potency [4] | activation ([5]; at 73.3 µM (top of the series)) -2.94% | Potency [7] | Potency [8] | Potency [9] | Potency [10] | Potency [11] | Potency [12] | outcome [17] | Potency [13] | Potency [14] | outcome [15]
active: activation [5, 19] -3.95% [at 94.8 µM] | Potency [16] 55.1 µM

O=Cc1cccc(Oc2ccccc2)c1
inactive: Potency [1] | Potency [2] | outcome [3] | Potency [4] | Potency [5, 19] | Potency [6] | Potency [7] | Potency [8] | Potency [9] | Potency [10] | Potency [11] | Potency [12] | Potency [18] | Potency [13] | Potency [14] | outcome [15]

Nc1ccc(Cc2ccc(N)cc2)cc1
inactive: Potency [1] | Potency [2] | Potency [4] | Potency [5, 19] | Potency [6] | Potency [7] | Potency [8] | Potency [9] | Potency [10] | Potency [12] | Potency [18] | Potency [13] | Potency [14] | outcome [15]

COc1ccc2c3c1O[C@H]1[C@@H](O)C=C[C@H]4[C@@H](C2)N(C)CC[C@@]341
23.9 µM (active) and inactive: Potency [16]
42.6 µM (active) and inactive: Potency [6] | Potency [12]
inactive: Potency [1] | Potency [2] | outcome [3] | Potency [7] | Potency [8] | Potency [9] | outcome [17] | Potency [18] | Potency [13] | outcome [15]
99.2 µM (active) and inactive: Potency [14]

Clc1ccccc1Cl
inactive: Potency [1] | Potency [2] | Potency [4] | Potency [5, 19] | Potency [6] | Potency [7] | Potency [8] | Potency [9] | Potency [10] | Potency [11] | Potency [12] | Potency [18] | Potency [13] | Potency [14] | outcome [15]

O=c1[nH]c2ccccc2c(=O)o1
inactive: Potency [1] | Potency [2] | Potency [4] | Potency [5, 19] | Potency [6] | Potency [7] | Potency [8] | Potency [9] | Potency [10] | Potency [11] | Potency [12] | Potency [18] | Potency [13] | Potency [14] | outcome [15]

O=NN1CCCCCCC1
inactive: Potency [1] | Potency [2] | Potency [4] | Potency [5, 19] | Potency [6] | Potency [7] | Potency [8] | Potency [9] | Potency [10] | Potency [11] | Potency [12] | Potency [18] | Potency [13] | Potency [14] | outcome [15]

O=c1n(Cl)c(=O)n(Cl)c(=O)n1Cl
inactive: Potency [1] | Potency [2] | Potency [4] | Potency [5, 19] | Potency [6] | Potency [7] | Potency [8] | Potency [9] | Potency [10] | Potency [11] | Potency [12] | Potency [18] | Potency [13] | Potency [14] | outcome [15]

CCC[N+](=O)[O-]
8.48 µM (active) and inactive: Potency [10]
37.9 µM (active) and inactive: Potency [12]
30.3 µM (active) and inactive: Potency [2]
26.8 µM (active) and inactive: Potency [6]
4.81 µM (active) and inactive: Potency [13]
5.56 µM (active) and inactive: Potency [14]
34.9 µM (active) and inactive: Potency [7]
inactive: Potency [1] | outcome [3] | Potency [11] | Potency [18] | outcome [15]

CCNc1nc(NC(C)C)nc(SC)n1
active: Potency [11] 48.6 µM
inactive: Potency [1] | Potency [2] | outcome [3] | Potency [6] | Potency [7] | Potency [8] | Potency [9] | Potency [10] | Potency [12] | Potency [18] | Potency [13] | Potency [14] | outcome [15]

Cn1cc(-c2ccccc2)c(=O)c(-c2cccc(C(F)(F)F)c2)c1
inactive: Potency [1] | Potency [2] | outcome [3] | Potency [4] | Potency [5, 19] | Potency [7] | Potency [8] | Potency [9] | Potency [10] | Potency [11] | Potency [12] | Potency [16] | outcome [17] | Potency [18] | Potency [13] | Potency [14] | outcome [15]

CCCCCCCCCl
inactive: Potency [1] | Potency [2] | Potency [4] | Potency [5, 19] | Potency [6] | Potency [7] | Potency [8] | Potency [9] | Potency [12] | Potency [13] | Potency [14] | outcome [15]

O=[N+]([O-])c1ccccc1
inactive: Potency [1] | Potency [2] | Potency [4] | Potency [5, 19] | Potency [6] | Potency [7] | Potency [8] | Potency [9] | Potency [12] | Potency [16] | outcome [17] | Potency [18] | Potency [13] | Potency [14] | outcome [15]

O=C1CCCN1
inactive: Potency [1] | Potency [2] | outcome [3] | Potency [6] | Potency [7] | Potency [8] | Potency [9] | Potency [10] | Potency [11] | Potency [12] | Potency [18] | Potency [13] | Potency [14] | outcome [15]

O=C(O)c1ccccn1
inactive: Potency [1] | Potency [2] | outcome [3] | Potency [6] | Potency [7] | Potency [8] | Potency [9] | Potency [10] | Potency [11] | Potency [12] | Potency [13] | Potency [14] | outcome [15]

OCCN(CCO)CCO
inactive: Potency [1] | Potency [2] | Potency [4] | Potency [5, 19] | Potency [6] | Potency [7] | Potency [8] | Potency [9] | Potency [10] | Potency [12] | Potency [18] | Potency [13] | Potency [14] | outcome [15]

CN(C)[C@@H]1C(=O)C(C(N)=O)=C(O)[C@@]2(O)C(=O)C3=C(O)c4c(O)cccc4[C@@](C)(O)[C@H]3C[C@@H]12
inactive: Potency [1] | Potency [2] | outcome [3] | Potency [6] | Potency [8] | Potency [9] | Potency [10] | Potency [11] | Potency [12] | Potency [18] | Potency [13] | Potency [14]

CN1C(=O)CN=C(c2ccccc2)c2cc(Cl)ccc21
inactive: Potency [1] | Potency [2] | outcome [3] | Potency [5, 19] | Potency [6] | Potency [8] | Potency [9] | Potency [10] | Potency [11] | Potency [12] | Potency [16] | Potency [18] | Potency [13] | Potency [14] | outcome [15]
